The values below come from the supplement of paper PMC9023506.

Molecules are shown by their SMILES. Counter-ions that a name gives are not always drawn.

For this experiment, the system named is Danio rerio larvae (5 dpf). As to the kind of experiment: habituation to 1-s acoustic pulses, difference vs DMSO (percentage points (treated minus DMSO)); higher = more of the behaviour than the DMSO vehicle control. The settings on record: 10 µM; exposure time: 3 h pre-incubation + 3 h imaging. The protocol:
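5-dpf wild-type zebrafish larvae were imaged in 96-well plates. They were treated with 190 Tocris FDA-approved drugs at 10 µM (1 µl/ml DMSO) for 3 h before and 3 h during imaging at 28.5 °C, 48 larvae per drug. Automated image analysis gave % time moving and optomotor responses. Values are drug group mean minus DMSO vehicle mean (n=844), in percentage points, for 10 behaviours.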
Turning to `Cc1cccc([C@H](C)c2c[nH]cn2)c1C` [Dexmedetomidine hydrochloride], the “habituation to 1-s acoustic pulses” value is -9.7. In the case of `CC(C)C[C@H]1C(=O)N2CCC[C@H]2[C@]2(O)O[C@](NC(=O)[C@@H]3C=C4c5cccc6[nH]c(Br)c(c56)C[C@H]4N(C)C3)(C(C)C)C(=O)N12` [Bromocriptine mesylate], the “habituation to 1-s acoustic pulses” value is -3.22. The figure for `COc1ccc(C(CN(C)C)C2(O)CCCCC2)cc1` (configuration not stated) [Venlafaxine hydrochloride] is -6.08. For the compound `CN1C[C@H](C(=O)N[C@]2(C)O[C@@]3(O)[C@@H]4CCCN4C(=O)[C@H](Cc4ccccc4)N3C2=O)C[C@@H]2c3cccc4[nH]cc(c34)C[C@H]21` [Dihydroergotamine mesylate], the “habituation to 1-s acoustic pulses” value came to 1.85.

For `COc1cc2c(cc1OC)C1CC(=O)C(CC(C)C)CN1CC2` (configuration not stated) [Tetrabenazine], the “habituation to 1-s acoustic pulses” value stood at 1.65. The figure for `CC(O)(CS(=O)(=O)c1ccc(F)cc1)C(=O)Nc1ccc(C#N)c(C(F)(F)F)c1` (configuration not stated) [Bicalutamide] is -5.47. As to `CC[C@@H](C(N)=O)N1CCCC1=O` [Levetiracetam], the “habituation to 1-s acoustic pulses” value is -2.74. In the case of `N[C@@H]1C[C@H]1c1ccccc1` [Tranylcypromine hydrochloride], the “habituation to 1-s acoustic pulses” value was -0.45. As for `C=C1C[C@@H]2[C@H](CC[C@]3(C)C(=O)CC[C@@H]23)[C@@]2(C)C=CC(=O)C=C12` [Exemestane], the “habituation to 1-s acoustic pulses” value is -0.223. For `CCN(C)C(=O)Oc1cccc([C@H](C)N(C)C)c1` [Rivastigmine tartrate], the “habituation to 1-s acoustic pulses” value was -1.77. Regarding `C=CCN1C[C@H](C(=O)N(CCCN(C)C)C(=O)NCC)C[C@@H]2c3cccc4[nH]cc(c34)C[C@H]21` [Cabergoline], the “habituation to 1-s acoustic pulses” value worked out at 3.78. Take `O=c1[nH]c2ccccc2n1C1CCN(CCCC(c2ccc(F)cc2)c2ccc(F)cc2)CC1` [Pimozide]: the “habituation to 1-s acoustic pulses” value was -6.41.
